Experimental data: the supplement of paper PMC11732987, “Enantioselective OTUD7B fragment discovery through chemoproteomics screening and high-throughput optimisation” (Communications Chemistry, 2025)

What was measured:
Experiment in all cases: log2 ratio of Biotin-Ahx-Ub-VS probe labelling (fragment/DMSO); higher = less target engagement (more negative = stronger competition), active = hit call of the paper (q ≤ 0.05, log2 ratio ≤ -1)
Settings in all cases: compound concentration: 200 uM; treatment time: 3 h
USP34 = USP34 (UniProt Q70CQ2)
USP34, sequence (Q70CQ2 whole entry, the tested form may be a part): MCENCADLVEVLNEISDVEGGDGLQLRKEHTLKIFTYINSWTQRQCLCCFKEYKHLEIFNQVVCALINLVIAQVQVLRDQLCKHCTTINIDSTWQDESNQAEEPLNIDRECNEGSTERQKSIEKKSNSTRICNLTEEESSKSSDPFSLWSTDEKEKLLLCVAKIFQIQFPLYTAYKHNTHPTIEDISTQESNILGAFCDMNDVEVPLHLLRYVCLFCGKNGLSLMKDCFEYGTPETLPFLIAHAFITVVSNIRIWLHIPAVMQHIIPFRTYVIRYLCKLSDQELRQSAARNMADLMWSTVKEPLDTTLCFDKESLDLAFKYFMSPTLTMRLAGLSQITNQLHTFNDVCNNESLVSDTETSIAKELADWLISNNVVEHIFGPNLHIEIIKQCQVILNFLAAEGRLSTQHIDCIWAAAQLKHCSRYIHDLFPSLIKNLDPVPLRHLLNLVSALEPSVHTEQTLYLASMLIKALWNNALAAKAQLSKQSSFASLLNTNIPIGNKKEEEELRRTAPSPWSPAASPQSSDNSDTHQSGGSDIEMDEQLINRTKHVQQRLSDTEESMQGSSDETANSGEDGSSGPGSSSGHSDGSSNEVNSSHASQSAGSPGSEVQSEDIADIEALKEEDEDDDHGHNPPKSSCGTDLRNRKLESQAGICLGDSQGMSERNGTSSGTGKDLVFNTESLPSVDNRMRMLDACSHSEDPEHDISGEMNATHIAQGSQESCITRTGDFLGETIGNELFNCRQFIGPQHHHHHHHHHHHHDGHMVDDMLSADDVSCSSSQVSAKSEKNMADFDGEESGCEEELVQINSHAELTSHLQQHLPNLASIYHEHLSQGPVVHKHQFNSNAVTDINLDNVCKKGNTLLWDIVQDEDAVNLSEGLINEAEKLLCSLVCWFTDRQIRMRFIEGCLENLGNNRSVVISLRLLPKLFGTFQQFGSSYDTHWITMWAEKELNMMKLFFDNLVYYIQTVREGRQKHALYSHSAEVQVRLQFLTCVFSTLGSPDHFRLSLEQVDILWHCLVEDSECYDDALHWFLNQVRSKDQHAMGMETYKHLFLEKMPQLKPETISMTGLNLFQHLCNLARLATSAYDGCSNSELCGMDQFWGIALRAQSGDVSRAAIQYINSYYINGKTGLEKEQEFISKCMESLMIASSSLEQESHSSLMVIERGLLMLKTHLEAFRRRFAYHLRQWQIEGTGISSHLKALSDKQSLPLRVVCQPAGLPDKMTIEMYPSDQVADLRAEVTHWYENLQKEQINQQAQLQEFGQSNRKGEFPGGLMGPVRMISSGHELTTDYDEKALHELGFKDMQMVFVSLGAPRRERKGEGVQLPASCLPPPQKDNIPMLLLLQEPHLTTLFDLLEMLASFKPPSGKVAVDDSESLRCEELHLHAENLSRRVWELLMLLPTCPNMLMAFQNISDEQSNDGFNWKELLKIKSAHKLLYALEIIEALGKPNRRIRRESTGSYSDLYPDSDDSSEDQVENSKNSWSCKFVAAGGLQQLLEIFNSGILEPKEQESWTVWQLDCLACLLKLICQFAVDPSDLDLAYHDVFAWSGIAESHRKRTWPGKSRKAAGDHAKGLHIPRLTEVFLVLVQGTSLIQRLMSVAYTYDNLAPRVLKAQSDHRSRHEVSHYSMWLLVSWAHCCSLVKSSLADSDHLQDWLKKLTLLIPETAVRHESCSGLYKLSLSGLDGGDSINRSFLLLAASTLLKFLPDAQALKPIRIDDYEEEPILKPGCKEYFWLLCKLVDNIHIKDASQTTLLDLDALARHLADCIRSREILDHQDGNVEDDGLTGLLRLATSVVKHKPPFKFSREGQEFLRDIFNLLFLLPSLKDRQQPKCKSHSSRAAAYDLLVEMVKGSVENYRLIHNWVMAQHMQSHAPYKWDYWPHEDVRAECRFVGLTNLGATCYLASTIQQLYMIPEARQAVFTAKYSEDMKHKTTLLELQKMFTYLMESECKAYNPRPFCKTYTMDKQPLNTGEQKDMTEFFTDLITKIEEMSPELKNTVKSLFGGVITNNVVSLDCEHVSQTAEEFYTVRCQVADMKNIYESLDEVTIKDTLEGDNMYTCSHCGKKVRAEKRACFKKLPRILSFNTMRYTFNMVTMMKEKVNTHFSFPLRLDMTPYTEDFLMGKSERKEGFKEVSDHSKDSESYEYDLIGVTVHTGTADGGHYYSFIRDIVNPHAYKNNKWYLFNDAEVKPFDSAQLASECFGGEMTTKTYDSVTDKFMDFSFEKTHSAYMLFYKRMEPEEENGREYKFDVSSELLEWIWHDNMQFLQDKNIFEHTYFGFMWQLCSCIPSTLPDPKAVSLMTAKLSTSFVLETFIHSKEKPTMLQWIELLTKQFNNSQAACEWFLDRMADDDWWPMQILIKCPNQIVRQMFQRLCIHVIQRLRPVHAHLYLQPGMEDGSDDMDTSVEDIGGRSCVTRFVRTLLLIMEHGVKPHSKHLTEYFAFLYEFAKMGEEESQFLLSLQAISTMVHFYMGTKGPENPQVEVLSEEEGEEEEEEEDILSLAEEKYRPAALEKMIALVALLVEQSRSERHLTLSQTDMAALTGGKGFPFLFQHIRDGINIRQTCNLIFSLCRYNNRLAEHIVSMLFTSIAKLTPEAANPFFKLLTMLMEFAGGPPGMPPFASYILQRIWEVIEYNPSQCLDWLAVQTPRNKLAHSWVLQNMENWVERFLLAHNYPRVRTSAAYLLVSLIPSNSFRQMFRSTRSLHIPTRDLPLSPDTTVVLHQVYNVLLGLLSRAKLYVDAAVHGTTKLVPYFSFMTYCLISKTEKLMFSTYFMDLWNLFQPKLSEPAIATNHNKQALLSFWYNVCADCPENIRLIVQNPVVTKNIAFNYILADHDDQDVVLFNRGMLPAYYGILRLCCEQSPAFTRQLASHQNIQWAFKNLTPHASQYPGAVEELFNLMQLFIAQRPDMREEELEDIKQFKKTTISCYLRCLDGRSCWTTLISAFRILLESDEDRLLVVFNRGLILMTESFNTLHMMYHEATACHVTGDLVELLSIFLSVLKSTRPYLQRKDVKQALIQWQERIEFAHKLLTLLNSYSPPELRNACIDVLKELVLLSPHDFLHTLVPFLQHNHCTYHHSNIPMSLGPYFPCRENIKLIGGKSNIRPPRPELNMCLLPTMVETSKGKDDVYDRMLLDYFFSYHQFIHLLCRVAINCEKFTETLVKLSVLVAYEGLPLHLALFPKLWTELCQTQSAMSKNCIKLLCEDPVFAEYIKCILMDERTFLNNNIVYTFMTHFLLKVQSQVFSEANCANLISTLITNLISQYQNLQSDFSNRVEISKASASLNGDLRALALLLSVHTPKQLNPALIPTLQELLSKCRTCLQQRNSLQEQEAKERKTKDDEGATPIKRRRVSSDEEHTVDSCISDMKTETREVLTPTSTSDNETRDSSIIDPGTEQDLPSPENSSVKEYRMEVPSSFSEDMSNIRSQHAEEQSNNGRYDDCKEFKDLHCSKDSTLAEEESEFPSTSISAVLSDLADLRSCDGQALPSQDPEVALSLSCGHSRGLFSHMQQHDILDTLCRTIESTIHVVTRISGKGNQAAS
Outline: (§1)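 Triplicate samples of HEK293T lysate, 495 µg each, received fragment at 200 µM or vehicle for 3 h, followed by Biotin-Ahx-Ub-VS (0.5 µM final) for 1 h. After NeutrAvidin enrichment of labelled DUBs and LysC/trypsin digestion, peptides were run by diaPASEF LC-MS/MS. The values are average log2 fragment/vehicle ratios from global-median-normalised Spectronaut label-free quantities, tested by unpaired t-test on proteins having ≥2 unique peptides.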

USP36 = biological target: T1, USP36 (UniProt Q9P275)
T1 sequence (whole entry): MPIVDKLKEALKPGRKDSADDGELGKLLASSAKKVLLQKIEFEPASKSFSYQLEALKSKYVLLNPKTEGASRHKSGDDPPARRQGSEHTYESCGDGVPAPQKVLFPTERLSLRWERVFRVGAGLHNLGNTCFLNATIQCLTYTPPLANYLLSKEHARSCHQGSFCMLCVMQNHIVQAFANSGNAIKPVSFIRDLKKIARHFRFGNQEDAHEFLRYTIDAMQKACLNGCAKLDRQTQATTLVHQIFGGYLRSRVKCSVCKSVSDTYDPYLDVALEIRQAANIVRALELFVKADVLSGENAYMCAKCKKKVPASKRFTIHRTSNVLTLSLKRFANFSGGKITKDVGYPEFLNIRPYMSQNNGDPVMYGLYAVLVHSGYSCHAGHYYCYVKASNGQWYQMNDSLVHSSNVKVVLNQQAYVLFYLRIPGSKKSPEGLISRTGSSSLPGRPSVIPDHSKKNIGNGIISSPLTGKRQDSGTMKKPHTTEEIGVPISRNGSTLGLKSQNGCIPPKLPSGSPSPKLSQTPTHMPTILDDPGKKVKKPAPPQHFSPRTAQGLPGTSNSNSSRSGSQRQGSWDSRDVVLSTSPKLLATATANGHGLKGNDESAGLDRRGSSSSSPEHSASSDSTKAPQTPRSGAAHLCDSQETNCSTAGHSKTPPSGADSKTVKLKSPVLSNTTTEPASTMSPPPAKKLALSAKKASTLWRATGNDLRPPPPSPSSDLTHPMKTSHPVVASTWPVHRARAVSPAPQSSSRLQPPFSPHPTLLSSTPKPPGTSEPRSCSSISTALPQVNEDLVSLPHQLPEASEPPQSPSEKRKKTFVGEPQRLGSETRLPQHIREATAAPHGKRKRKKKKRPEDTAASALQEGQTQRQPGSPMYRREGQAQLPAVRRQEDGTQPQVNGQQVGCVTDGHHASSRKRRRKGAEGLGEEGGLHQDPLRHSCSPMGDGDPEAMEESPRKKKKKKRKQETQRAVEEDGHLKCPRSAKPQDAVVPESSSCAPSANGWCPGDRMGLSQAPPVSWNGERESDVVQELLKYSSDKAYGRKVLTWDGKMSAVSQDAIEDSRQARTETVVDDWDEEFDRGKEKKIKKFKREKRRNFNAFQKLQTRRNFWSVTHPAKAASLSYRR
Outline: as §1

USP38 = biological target: T2, USP38 (UniProt Q8NB14)
T2 sequence (whole entry): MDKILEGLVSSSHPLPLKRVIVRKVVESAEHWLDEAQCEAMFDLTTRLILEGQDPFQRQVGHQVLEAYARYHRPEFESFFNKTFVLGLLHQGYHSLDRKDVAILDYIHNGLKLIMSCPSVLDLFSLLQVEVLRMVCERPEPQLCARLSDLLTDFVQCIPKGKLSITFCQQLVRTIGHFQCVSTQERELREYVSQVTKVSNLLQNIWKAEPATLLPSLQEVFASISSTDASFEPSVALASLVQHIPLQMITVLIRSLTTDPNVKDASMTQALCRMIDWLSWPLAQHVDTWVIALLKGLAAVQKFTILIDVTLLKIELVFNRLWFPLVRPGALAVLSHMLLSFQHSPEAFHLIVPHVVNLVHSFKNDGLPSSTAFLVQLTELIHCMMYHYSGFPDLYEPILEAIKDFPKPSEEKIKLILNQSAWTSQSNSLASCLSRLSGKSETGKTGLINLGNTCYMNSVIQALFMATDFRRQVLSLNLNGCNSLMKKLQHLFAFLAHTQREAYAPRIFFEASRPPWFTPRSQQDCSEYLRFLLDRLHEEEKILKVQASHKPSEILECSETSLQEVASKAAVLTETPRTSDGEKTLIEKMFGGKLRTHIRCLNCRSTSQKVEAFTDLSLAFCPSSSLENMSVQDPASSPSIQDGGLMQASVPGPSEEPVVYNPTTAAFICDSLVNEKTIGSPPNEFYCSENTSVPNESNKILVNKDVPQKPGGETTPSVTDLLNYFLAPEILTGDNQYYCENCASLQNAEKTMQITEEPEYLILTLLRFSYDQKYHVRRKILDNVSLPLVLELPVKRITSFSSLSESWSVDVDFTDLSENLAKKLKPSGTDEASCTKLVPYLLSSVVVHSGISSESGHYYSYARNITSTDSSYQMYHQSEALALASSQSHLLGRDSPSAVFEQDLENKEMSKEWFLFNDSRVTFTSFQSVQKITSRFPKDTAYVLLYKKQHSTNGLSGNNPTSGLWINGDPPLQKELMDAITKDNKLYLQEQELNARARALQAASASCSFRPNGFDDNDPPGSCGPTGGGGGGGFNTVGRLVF
Outline: as §1

USP39 = biological target: T3, USP39 (UniProt Q53GS9)
T3 sequence (whole entry): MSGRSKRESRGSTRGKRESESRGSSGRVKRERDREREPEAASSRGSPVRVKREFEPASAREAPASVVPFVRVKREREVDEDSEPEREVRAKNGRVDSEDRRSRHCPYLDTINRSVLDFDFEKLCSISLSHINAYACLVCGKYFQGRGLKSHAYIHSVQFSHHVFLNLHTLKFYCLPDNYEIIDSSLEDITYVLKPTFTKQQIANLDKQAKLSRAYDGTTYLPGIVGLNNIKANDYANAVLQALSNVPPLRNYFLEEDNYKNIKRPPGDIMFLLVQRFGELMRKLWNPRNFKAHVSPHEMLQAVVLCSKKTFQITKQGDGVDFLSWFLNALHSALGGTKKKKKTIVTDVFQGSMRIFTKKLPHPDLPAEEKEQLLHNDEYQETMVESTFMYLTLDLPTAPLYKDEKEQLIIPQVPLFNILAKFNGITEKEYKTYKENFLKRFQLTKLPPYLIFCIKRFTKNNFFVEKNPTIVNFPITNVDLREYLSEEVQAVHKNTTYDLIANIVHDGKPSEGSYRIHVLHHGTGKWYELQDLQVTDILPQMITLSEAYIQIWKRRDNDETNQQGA
Outline: as §1

USP4 = biological target: T4, USP4 (UniProt Q13107)
T4 sequence (whole entry): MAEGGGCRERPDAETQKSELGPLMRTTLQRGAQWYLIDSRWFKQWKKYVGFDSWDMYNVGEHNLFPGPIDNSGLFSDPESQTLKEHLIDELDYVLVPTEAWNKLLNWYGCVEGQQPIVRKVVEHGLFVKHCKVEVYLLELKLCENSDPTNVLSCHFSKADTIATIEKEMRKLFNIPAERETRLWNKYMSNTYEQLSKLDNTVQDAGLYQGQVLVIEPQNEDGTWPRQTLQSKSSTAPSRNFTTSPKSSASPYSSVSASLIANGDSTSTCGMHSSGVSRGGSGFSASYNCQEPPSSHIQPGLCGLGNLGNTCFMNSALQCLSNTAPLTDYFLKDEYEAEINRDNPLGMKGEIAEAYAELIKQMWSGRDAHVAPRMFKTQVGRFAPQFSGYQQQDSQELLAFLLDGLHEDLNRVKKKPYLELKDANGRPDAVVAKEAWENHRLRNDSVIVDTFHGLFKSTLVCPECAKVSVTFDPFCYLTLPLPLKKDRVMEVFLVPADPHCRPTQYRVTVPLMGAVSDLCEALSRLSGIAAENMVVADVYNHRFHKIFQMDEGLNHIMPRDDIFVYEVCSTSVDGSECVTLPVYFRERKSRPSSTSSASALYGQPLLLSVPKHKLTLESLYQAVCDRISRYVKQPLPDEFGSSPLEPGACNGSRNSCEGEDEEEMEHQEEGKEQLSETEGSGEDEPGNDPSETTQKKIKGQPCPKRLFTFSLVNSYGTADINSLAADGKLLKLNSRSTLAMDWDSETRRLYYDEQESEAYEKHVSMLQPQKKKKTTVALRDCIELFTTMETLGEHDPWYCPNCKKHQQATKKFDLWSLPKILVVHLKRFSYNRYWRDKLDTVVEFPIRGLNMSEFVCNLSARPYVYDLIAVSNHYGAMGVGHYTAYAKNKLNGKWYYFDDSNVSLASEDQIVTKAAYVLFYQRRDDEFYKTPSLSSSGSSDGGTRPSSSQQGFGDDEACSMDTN
Outline: as §1

Measured: log2 ratio of Biotin-Ahx-Ub-VS probe labelling

Cc1ccc(CN(CCO)C(=O)CCl)cc1
inactive: USP34 0.0432 | USP36 -0.00999 | USP38 -0.303 | USP39 -0.0925 | USP4 -0.21
